Source: PubChem (National Center for Advancing Translational Sciences (NCATS))
Rows were chosen to be rich in hits. Some 13% of all compounds tested hit in one or more screens of this group.
LASV entry inh – blocks Lassa virus binding to or entry into cells; Lassa virus pseudotype entry inhibition, cell reporter; 300,000 compounds, 1.2% hits; Potency, µM (highest dose often 37.9 µM), inactives show top-dose activity change, negative = inhibition, actives largely listed as inhibitors; AID 540256; calls by dose curve; tested in HEK293 cells; note: potency is the fitted concentration of half-maximal effect; % is set by controls: 0 for no effect and ±100 for the full control effect; nearly all actives have a fitted effect of over 50% in size
MARV entry inh – blocks Marburg virus binding to or entry into cells. Marburg virus pseudotyped entry inhibition, cell reporter. Potency, µM (doses to about 37.8 µM), for inactives: at the highest dose activity change, negative = inhibition, actives largely listed as inhibitors. 300,000 compounds, 1.8% hits. AID 540276; calls by dose curve; tested in HEK293 cells; note: potency is the fitted concentration of half-maximal effect; % is set by controls: 0 for no effect and ±100 for the full control effect
FMDV inh – antivirals against foot and mouth disease virus; FMDV antiviral cell-based qHTS; AID 1159524; Potency, µM (titrated, usually from 57.9 µM), for inactives: at the top dose activity change, negative = inhibition, hits mostly inhibitors; 410,000 compounds, 1.2% hits; calls by dose curve; tested in HEK293T cells; note: read-out not given here; potency is the fitted concentration of half-maximal effect; % is set by controls: 0 for no effect and ±100 for the full control effect; nearly all actives have a fitted effect of over 45% in size
HCV inh – blocks hepatitis C virus | 340,000 compounds, 3.4% hits | AID 651820 | Potency, µM (top dose mostly 41.8 µM), without a hit: at the top dose activity change, negative = inhibition, hits mostly inhibitors | Huh7.5.1 HCVcc-Cre infection, luciferase reporter, 44 h; active = well fitted inhibition curve with a large enough effect; inconclusive = small, poorly fitted or top-dose-only effect, or another doubt; inactive = no such curve, though single readings can be large or run the other way; note: potency is the fitted concentration of half-maximal effect; % is set by controls: 0 for no effect and ±100 for the full control effect
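Whole-lifecycle infectious HCVcc-Cre system; cells 1,000/well, compound then virus (~0.5 moi) added 4 h after plating, 44 h culture. Luciferase read 15 sec following 15 min substrate incubation, room temp.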
Cycloheximide cs – counter-screen for Shiga toxin inhibitors: cycloheximide protein synthesis inhibition; cell reporter, cycloheximide protein synthesis inhibition counterscreen; max response, %; 300,000 compounds, 12% hits; AID 2314; in the data active = max response mostly above about 13%, no sharp cut-off; inactive = mostly below about 14%; note: read at 38.3 µM for the half of the compounds with a filed dose; 0% is about no effect
Shiga toxin inh – inhibitors of Shiga toxin in Vero cells | Vero cells, Shiga toxin protein synthesis inhibition reporter | inhibition, % at 38.7 µM | 290,000 compounds, 9.2% hits; in the data active = inhibition mostly above about 28%, no sharp cut-off; inactive = mostly below about 43%; note: 0% is about no effect
* hit, by the source's call; ? = inconclusive; / = no result shown; [ ] = remark or other dose.

SMILES	LASV entry inh	MARV entry inh	FMDV inh	HCV inh	Cycloheximide cs	Shiga toxin inh
COc1ccc(CCNC(=O)C2CCC(=O)N(CCc3ccc(OC)cc3)C2)cc1 (stereo not drawn)	/	/	-12%	1%	16	23
Cc1cc(-c2cccnc2)c(C#N)c(SCc2cccc(F)c2)n1	-3%	?	-3%	-8%	1	-19
COc1ccc(-c2coc3cc(OC(=O)N4CCOCC4)ccc3c2=O)cc1	?	-11%[46.1 µM]	?	-28%	26*	31*
CCOc1ccc(NC(=O)Cc2c(C(=O)O)n(C)c3ccccc23)cc1	-2%	5%	-7%	9%	-3	-1
CSc1nc(S(=O)(=O)c2ccc(C)cc2)c(Cl)s1	1%[46.1 µM]	?	-10%	-2%	-2	8
CCOCCCn1c(SCC(=O)Nc2cc(C(C)(C)C)nn2-c2ccccc2)nc2ccccc2c1=O	5%	?	-10%	0%	1	-6
O=C(N/N=C/c1ccc2c(c1)OCO2)C(O)c1ccccc1 (stereo not drawn)	?	?	69%	-3%	59*	54*
O=[N+]([O-])c1cccc(/C=N/Nc2nc(N3CCCCC3)nc(N3CCCCC3)n2)c1	11%[46.1 µM]	-3%[46.1 µM]	-28%	5.6µM*	-5	1
Cc1cccc(N(Cc2ccccc2)C(=O)c2ccc(F)c(S(=O)(=O)N3CCOCC3)c2)c1	-27%	11µM*	-5%	?	/	/
CCCn1c(NC(=S)Nc2ccccc2)nc2ccccc21	-5%	?	22%	3%	-1	-13
CCOC(=O)c1ccc(NC(=S)N(CCN2CCCCCC2)Cc2cccs2)cc1	?	8.9µM*	21%	?	-4	-3
O=C1NC(=Nc2ccc(O)cc2)S/C1=C/c1ccco1	4.6µM*	?	5%	?	17*	22
O[C@@H]1[C@@H](O)C=C2CCN3Cc4cc5c(cc4[C@H]1C23)OCO5 (stereo partly drawn)	/	/	?	3.2µM*	/	/
COC(=O)c1cc(C(=O)c2ccccc2)n2c(=O)/c(=C\N(C)C)sc12	/	/	-17%	?	0	-3
N#Cc1c(/N=C/c2ccco2)sc2c1CCCCC2	-9%	12%	-29%	-18%	35*	125
COC(=O)N/N=C/c1cn(Cc2ccccc2Cl)c2ccccc12	-29%	-26%	0%	-22%	-3	-17
COC(=O)c1ccc(-c2nc(-c3cccs3)no2)cc1	/	/	?	-17%	40*	65*
COc1cc(OC)cc(C(=O)N/N=C/c2ccc(OC)c(COc3ccc4ccccc4c3)c2)c1	-18%	2%	-11%	-19%	2	-8
CCC(CC)NCCOC(=O)c1ccc([N+](=O)[O-])cc1	/	/	-8%	12%	-5	-1
S=c1[nH]nc(-c2ccccn2)n1/N=C/c1ccc(Br)s1	0%	-14%	-15%	9%	-1	-8
CCN1CCN(C(c2cccnc2)c2c(NC(=O)c3ccco3)sc(C)c2C)CC1 (stereo not drawn)	/	/	-6%	?	/	/
COc1ccc(-n2nc(C(=O)NCC(=O)Nc3cc(OC)ccc3OC)c3ccccc3c2=O)cc1	/	?	?	?	-9	-5
O=S(=O)(c1cc(Cl)cc(Cl)c1)N1Cc2cc(-c3ccccc3)ccc2-n2nncc2C1	/	/	-12%	/	/	/
COc1cccc(/C=N/n2c(-c3ccco3)nc3ccccc3c2=O)c1	-17%	5%	?	?	54*	145*
O=C1SC(SCc2ccccc2)=N/C1=C\c1ccc(C(=O)O)cc1	2%	16%[46.1 µM]	-25%	12%	-1	-7
SMILES	LASV entry inh	MARV entry inh	FMDV inh	HCV inh	Cycloheximide cs	Shiga toxin inh
COC(=O)CSc1ncc2c(n1)-c1ccccc1N(Cc1ccccc1C)S2(=O)=O	?	/	-3%	/	/	/
COc1ccc(C(=O)NCCn2ccc3ccccc32)cc1	?	?	-4%	-4%	13*	4
COc1ccc(-c2c[n+]3c4n2CCCCC4=C(c2ccccc2)C3)cc1	/	/	22µM*	-27%	-3	-5
CCOc1ccc(NC(=O)c2cccnc2SC)cc1	0%	?	51%	-17%	22*	20
CCCC(c1nnnn1Cc1ccc(F)cc1)N1CCN(CC)CC1 (stereo not drawn)	-4%	2%[46.1 µM]	-4%	7%	-4	-2
CN(CCc1ccccc1)C(C(=O)c1ccc2c(c1)OCO2)c1nnnn1-c1ccccc1NC(=O)OC(C)(C)C (stereo not drawn)	/	/	40%	/	/	/
COc1ccc(C(NC(=O)C(C)C)c2ccc3cccnc3c2O)cc1 (stereo not drawn)	2.5µM*	?	?	2µM*	1	-1
